# Test: small-molecule binders of probe aInhba, primary screen, biochemical, small-molecule microarray, 635/667 nm fluorescence (AID 1148);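 note: score merges 667nm spot fluorescence with signal-to-noise for antibody binding to printed compounds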
# Settings: higher = more signal
row,SMILES,composite z-score
1,CC(C)C(=C=CC[C@@H](O)c1ccc(OCCO)cc1)CCO,-0.0719
2,CC#CCO[Si](C#CCCCCCC)(C(C)C)C(C)C,-0.288
3,CN(C)CCCC[C@@H]1NC(=O)[C@H]2C[C@@H](C(=O)NCc3ccc(F)cc3)[C@@H](c3ccc(O)cc3)N2C1=O,0.0676
4,CC(C)N1CC=CC23O[C@@H]4C=CCCOC(=O)C4[C@H]2C(=O)N(CCCCCO)[C@@H]3C1=O (stereo not given in full),-0.224
5,COCCOC(=O)N1C(=O)[C@@]2(c3ccccc31)[C@H](C(=O)N1CCCCCCC1)[C@H]1C(=O)O[C@H](c3ccccc3)[C@H](c3ccccc3)N1[C@@H]2c1ccc(O)cc1,2.13
6,C#CCN([C@H](/C=C/C1CC1)[C@@H](O)Cc1ccccc1)[C@@H](Cc1ccccc1)C(=O)OC,0.0013
7,COC(=O)[C@@]1(Cc2ccc(F)cc2)[C@H]2c3cc(C(=O)N(C)C)n(CCn4cc([N+](=O)[O-])nc4C)c3C[C@H]2CN1C(=O)c1ccccc1,0.234
8,CCOC(=O)C[C@H]1[C@H](OC(=O)Cc2ccc3c(c2)OCO3)[C@@H](NC(=O)c2ccccc2)c2cc(OCCCO)ccc2N1C(=O)Cc1ccc(OC)cc1,-0.045
9,C[N+](C)(C)CCCC[C@@H]1NC(=O)[C@H]2C[C@@H](C(=O)NCCCCCNC(=O)CS)[C@@H](c3ccc(O)cc3)N2C1=O,-0.045
10,CN1C(=O)[C@]2(CCS(=O)(=O)c3ccccc3)N=C(c3ccc(OCCCO)cc3)O[C@@H]2c2ccccc21,0.174
11,O=C1O[C@@H](c2ccccc2)[C@@H](c2ccccc2)N2[C@@H](c3ccc(OCCO)cc3)[C@]3(C(=O)Nc4ccc(C#CCCO)cc43)[C@@H](C(=O)Nc3nc4ccccc4s3)[C@H]12,0.0291
12,COCCn1c(C(=O)N2CCCC2)cc2c1C[C@H]1CN(C(=O)c3ccccc3)[C@@](Cc3ccccc3)(C(=O)OC)[C@@H]21,0.679
13,CC(C)(C)N1CC=CC23O[C@@H]4/C=C\CCCOC(=O)C4[C@H]2C(=O)N(CCCCCCO)[C@@H]3C1=O (stereo not given in full),-0.0719
14,CCCC[C@@H](O)C1=C(COC)Cn2c(=O)n(-c3ccccc3)c(=O)n2[C@H]1CO,-0.128
15,COC(=O)[C@@H]1N=C(c2ccc(OCCCO)cc2)O[C@@H]1c1ccccc1CN=[N+]=[N-],0.177
16,CN1C=C(C(=O)OCCS(C)(=O)=O)C(C(=O)OCCS(C)(=O)=O)=CC(CCCO)=CC1c1ccc(CN2CCCC2)cc1 (stereo not given),0.253
17,COCCOC(=O)N1C(=O)[C@@]2(c3ccccc31)[C@H](C(N)=O)[C@H]1C(=O)O[C@H](c3ccccc3)[C@H](c3ccccc3)N1[C@@H]2c1ccc(OCCO)cc1,0.0155
18,CC(C)CNC(=O)[C@@H]1c2ccccc2C(=O)N(C(C)C)[C@H]1c1ccc(CO)cc1,-0.0986

row,SMILES,composite z-score
1,CC(C)c1ccc(NN2C(C(O)C(C)C)C=CC3C(=O)N(c4ccccc4)C(=O)C32)cc1 (stereo not given),0.722
2,COCCOC(=O)N1C(=O)[C@@]2(c3cc(C#CCC(C(=O)OC)C(=O)OC)ccc31)[C@H](C(=O)N1CCCCCCC1)[C@H]1C(=O)O[C@H](c3ccccc3)[C@H](c3ccccc3)N1[C@@H]2c1ccccc1OCCO,1.91
3,O=C(NCCO)C1=C[C@H](Oc2ccccc2I)[C@@H](O)[C@H](NCc2ccc(F)cc2)C1,-0.197
4,COC(=O)Cn1c(C(=O)N(C)C)cc2c1C[C@H]1CN(C(=O)c3ccccc3)[C@@](Cc3ccc(OC)cc3)(C(=O)OC)[C@@H]21,0.438
5,[N-]=[N+]=NCc1ccccc1C[C@]1(C(=O)NCc2ccccc2)N=C(c2ccc(OCCCO)cc2)O[C@H]1c1ccccc1CN=[N+]=[N-],0.237
6,CC(=O)NCCCC[C@@H]1NC(=O)[C@H]2C[C@@H](C(=O)NCCCCCC[N+](C)(C)C)[C@@H](c3ccc(O)cc3)N2C1=O,0.0857
7,[N-]=[N+]=NCc1ccccc1C[C@]1(C(=O)N2CCCCC2)N=C(c2ccc(OCCCO)cc2)O[C@H]1c1ccccc1,-0.0471
8,COc1ccc(CCNC(=O)[C@@]2(Sc3ccc(C)cc3)CC(=O)N(C(C)C)[C@@H]2c2ccc(CO)cc2)cc1,-0.137
9,COC(=O)C(CC#Cc1ccc2c(c1)[C@]1(C(=O)N2)[C@H](c2ccc(O)cc2)N2[C@H](c3ccccc3)[C@H](c3ccccc3)OC(=O)[C@H]2[C@@H]1C(=O)N1CCc2cc(OC)c(OC)cc2C1)C(=O)OC,-0.101
10,COc1ccccc1CN1C(=O)c2ccccc2[C@](Cc2ccccc2I)(C(=O)NCCCN(C)C)[C@@H]1c1ccc(CO)cc1,-0.187
11,CN1C(=O)C2C(C1=O)C1C=C(c3ccc(CO)cc3)C2C(c2cccs2)N1C (stereo not given),-0.0523
12,NCCCC[C@@H]1NC(=O)[C@H]2C[C@@H](C(=O)NCc3ccc(F)cc3)[C@@H](c3cccc(OCCO)c3)N2C1=O,0.122
13,CC(C)(C)OC(=O)CC[C@]1(C(=O)N2CCOCC2)N=C(c2ccc(OCCCO)cc2)O[C@H]1c1ccccc1CN=[N+]=[N-],0.279
14,CC(C)[C@@H](C(=O)O)n1cc(-c2ccccc2)nn1,0.019
15,NCCCC[C@@H]1NC(=O)[C@H]2C[C@@H](C(=O)NCc3ccc(F)cc3)[C@@H](c3ccc(O)cc3)N2C1=O,0.0963
16,O=C1OCCC=C[C@H]2OC34C=CCN(c5ccc(Cl)cc5)C(=O)[C@H]3N(CCO)C(=O)[C@@H]4C12 (stereo not given in full),-0.159
17,O=C1O[C@@H](c2ccccc2)[C@@H](c2ccccc2)N2[C@@H](c3ccc(O)cc3)[C@]3(C(=O)Nc4ccc(C#CC5=CCCCC5)cc43)[C@@H](C(=O)N3CCCCCCC3)[C@H]12,1.04

# — PubChem BioAssay
